Assay results from ChEMBL document CHEMBL3988442, “University of Dundee, Small-Polar-MMV Screening Library” (2021).
For some of these results: Potency and affinity values are given separately.

Legend:
Set-up in all cases: scale not given: direction of the effect not stated beside the values
[1] = target: Protein translocase subunit SecA (Escherichia coli (strain K12)) (UniProt P10408); assay: Assay to Identify E. coli SecA ATPase Inhibitors; format: functional; details: 30 µM
[2] = target: T1, Ubiquitin-activating enzyme e1, putative (Leishmania donovani (strain BPK282A1)) (UniProt E9BSI1); assay: Leishmania donovani Ubiquitin Activating Enzyme (LdE1); format: functional; details: 30 µM
T1 sequence (whole entry): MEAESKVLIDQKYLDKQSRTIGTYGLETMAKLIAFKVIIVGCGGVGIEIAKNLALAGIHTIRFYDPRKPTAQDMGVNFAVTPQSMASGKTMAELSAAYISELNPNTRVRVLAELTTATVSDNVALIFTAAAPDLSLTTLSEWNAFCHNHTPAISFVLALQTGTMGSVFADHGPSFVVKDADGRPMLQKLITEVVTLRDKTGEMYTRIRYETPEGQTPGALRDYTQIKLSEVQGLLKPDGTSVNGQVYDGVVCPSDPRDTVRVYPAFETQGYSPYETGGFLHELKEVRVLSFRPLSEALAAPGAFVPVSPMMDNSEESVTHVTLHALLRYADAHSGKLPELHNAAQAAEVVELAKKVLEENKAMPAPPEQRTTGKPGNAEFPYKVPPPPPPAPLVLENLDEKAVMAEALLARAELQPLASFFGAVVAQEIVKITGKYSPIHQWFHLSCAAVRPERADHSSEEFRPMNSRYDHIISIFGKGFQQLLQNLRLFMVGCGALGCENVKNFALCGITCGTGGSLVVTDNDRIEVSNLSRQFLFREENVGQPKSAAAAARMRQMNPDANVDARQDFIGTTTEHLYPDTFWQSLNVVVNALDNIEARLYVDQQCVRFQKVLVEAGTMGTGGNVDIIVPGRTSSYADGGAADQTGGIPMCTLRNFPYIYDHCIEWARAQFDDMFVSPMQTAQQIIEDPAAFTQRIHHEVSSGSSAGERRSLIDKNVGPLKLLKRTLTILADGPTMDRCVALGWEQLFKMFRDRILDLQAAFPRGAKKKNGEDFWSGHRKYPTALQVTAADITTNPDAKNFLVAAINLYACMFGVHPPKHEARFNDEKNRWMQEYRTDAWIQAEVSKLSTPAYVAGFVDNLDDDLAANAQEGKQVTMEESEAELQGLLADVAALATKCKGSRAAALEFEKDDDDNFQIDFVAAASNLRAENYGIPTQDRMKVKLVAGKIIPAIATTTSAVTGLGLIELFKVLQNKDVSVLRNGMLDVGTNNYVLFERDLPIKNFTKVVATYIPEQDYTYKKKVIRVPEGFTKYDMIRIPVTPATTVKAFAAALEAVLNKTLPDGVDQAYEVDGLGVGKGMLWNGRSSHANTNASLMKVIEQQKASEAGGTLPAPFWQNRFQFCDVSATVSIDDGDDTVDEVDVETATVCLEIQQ

[3] = target: AMP-activated protein kinase, AMPK (Homo sapiens) (UniProt P54646+O43741+P54619+Q9UGJ0+Q9Y478+Q13131+Q9UGI9); assay: AMP-dependent Kinase enzyme assay. An in vitro enzyme assay that detects ADP turnover that is directly proportional to AMPK activity. This uses naive AMPK that is activated during the assay with MK-8722; format: functional; details: 30 µM
[4] = target: Sialic acid-binding Ig-like lectin 9 (Homo sapiens) (UniProt Q9Y336); assay: Hs-Siglec9 ALPHAscreen SOP 20170721; details: 10 µM
Trypanosoma cruzi = assay: Trypanosoma cruzi phosphomannomutase and mannose-1-phosphate guanylyltransferase assay; format: functional; details: 10 µM
[5] = target: T2, Arginase-2, mitochondrial (Homo sapiens) (UniProt P78540); assay: in vitro enzyme assay to detect the production of urea directly proportional to the activity of Arginase II; format: functional; details: 33.3 µM; further: in the data most compounds retested in dose-response had high values
T2 sequence (whole entry): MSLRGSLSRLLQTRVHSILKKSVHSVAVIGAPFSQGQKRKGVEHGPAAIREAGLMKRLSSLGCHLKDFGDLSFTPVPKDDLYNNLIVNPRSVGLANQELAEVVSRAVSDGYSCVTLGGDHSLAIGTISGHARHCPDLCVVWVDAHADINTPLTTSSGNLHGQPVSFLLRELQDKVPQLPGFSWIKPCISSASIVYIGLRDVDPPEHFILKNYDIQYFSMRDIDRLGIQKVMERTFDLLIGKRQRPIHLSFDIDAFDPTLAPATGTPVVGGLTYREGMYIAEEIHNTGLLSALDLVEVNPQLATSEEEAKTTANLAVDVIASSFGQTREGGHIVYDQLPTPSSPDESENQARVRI

[6] = target: T3, Proteasome subunit beta (Trypanosoma cruzi) (UniProt O96673); assay: Trypanosoma cruzi proteasome chymotrypsin-like activity (TcProtChymo) assay.; further: in the data most compounds retested in dose-response had high values; format: functional; details: 9.37 µM
T3 sequence (whole entry): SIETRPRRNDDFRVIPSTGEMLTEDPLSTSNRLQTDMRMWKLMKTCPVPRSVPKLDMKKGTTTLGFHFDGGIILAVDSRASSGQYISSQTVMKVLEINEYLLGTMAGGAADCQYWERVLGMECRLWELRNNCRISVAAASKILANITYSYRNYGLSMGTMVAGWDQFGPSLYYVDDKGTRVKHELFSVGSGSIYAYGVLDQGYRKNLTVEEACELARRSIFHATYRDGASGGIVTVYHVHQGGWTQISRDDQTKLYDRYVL

Homo sapiens = species: Homo sapiens; assay: To identify inhibition of the IFN signalling (Jak-Stat) pathway via expression of an eGFP reporter gene under the control of an IFN-stimulated response element (ISRE) containing MxA promoter.; format: functional; details: 30 µM
[7] = target: T4, Tyrosyl-tRNA synthetase, putative (Trypanosoma cruzi (strain CL Brener)) (UniProt Q4DSP6); assay: Trypanosoma cruzi tyrosyl tRNA synthetase (TcYRS) _High Tyrosine SOP; format: functional; details: 30 µM; further: in the data most compounds retested in dose-response had high values
T4 sequence (whole entry): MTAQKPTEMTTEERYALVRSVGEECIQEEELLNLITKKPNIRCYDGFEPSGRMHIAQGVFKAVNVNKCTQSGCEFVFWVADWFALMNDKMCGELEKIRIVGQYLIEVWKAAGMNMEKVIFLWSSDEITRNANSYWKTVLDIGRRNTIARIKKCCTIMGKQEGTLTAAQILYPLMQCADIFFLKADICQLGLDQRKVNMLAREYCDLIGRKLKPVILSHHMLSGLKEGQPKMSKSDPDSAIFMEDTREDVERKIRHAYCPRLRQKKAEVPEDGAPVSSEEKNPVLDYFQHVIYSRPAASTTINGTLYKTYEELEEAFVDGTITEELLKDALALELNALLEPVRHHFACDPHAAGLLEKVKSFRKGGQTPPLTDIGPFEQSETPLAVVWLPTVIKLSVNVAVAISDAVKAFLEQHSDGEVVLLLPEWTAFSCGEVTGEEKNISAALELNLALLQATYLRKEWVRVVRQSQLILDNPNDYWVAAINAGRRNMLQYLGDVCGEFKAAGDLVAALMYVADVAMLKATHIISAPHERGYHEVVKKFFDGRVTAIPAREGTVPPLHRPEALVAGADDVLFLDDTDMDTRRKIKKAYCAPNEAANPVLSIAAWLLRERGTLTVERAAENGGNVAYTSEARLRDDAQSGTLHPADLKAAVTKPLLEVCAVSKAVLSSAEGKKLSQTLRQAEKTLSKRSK

[8] = target: T4, Tyrosyl-tRNA synthetase, putative (Trypanosoma cruzi (strain CL Brener)); assay: Trypanosoma cruzi tyrosyl tRNA synthetase (TcYRS) SOP; format: functional; details: 30 µM
[9] = target: Chromo domain-containing protein 1 (Saccharomyces cerevisiae (strain ATCC 204508 / S288c) (Baker's yeast)) (UniProt P32657); assay: ScCHD-1 Enzyme Inhibition Assay; format: functional; details: 30 µM; further: in the data most compounds retested in dose-response had high values
Chain of Chromo domain-containing protein 1 (Saccharomyces cerevisiae (strain ATCC 204508 / S288c) (Baker's yeast)) (P32657 whole entry, the tested form may be a part): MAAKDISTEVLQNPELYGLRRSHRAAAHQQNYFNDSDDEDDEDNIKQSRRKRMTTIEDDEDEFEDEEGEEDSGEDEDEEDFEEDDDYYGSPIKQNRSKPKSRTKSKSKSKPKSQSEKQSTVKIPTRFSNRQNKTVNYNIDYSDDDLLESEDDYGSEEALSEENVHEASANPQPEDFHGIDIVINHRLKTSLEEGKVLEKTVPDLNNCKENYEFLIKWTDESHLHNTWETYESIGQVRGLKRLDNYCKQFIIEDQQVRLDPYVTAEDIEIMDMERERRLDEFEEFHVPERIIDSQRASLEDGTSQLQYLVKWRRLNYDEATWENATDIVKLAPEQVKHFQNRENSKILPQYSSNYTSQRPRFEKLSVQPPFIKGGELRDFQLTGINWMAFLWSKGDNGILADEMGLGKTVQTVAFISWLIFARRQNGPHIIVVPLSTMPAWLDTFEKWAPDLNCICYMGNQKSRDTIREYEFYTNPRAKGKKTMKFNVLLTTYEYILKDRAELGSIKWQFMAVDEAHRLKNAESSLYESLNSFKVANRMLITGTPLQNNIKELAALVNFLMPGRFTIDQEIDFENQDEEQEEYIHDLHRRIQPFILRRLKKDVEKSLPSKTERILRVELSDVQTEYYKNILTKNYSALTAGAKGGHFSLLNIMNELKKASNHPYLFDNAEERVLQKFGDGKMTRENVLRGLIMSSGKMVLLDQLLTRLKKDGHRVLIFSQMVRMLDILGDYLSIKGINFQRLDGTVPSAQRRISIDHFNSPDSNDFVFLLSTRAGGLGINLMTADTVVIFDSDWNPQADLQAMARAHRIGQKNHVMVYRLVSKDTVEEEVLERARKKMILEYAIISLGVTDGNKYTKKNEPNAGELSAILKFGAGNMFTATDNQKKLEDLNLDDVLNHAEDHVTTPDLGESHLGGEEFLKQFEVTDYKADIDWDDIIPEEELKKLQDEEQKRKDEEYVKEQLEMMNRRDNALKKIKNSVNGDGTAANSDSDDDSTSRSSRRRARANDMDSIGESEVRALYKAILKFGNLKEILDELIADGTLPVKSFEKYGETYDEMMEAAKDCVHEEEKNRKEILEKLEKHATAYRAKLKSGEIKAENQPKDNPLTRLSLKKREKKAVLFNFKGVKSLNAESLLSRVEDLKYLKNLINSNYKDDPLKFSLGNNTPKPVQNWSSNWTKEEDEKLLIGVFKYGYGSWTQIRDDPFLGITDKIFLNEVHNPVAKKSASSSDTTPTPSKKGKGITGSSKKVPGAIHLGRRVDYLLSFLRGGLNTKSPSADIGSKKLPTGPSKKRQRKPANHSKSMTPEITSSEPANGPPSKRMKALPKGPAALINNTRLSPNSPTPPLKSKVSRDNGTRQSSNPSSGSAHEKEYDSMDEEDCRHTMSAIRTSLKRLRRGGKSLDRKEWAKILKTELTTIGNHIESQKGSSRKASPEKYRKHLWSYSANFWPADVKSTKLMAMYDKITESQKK

Chain of Sialic acid-binding Ig-like lectin 9 (Homo sapiens) (Q9Y336 whole entry): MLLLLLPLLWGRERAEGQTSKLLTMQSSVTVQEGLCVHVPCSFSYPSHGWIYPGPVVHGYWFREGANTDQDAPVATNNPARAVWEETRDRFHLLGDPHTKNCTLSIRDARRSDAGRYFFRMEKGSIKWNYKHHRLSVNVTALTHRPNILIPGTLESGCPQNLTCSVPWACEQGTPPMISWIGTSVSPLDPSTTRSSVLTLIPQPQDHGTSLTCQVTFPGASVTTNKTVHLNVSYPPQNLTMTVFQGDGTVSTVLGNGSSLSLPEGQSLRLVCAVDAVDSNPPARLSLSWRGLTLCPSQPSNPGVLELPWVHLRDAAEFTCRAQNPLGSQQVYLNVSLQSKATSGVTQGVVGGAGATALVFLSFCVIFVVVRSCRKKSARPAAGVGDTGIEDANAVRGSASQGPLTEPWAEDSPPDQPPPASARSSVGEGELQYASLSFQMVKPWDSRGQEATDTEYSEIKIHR
Chain of Protein translocase subunit SecA (Escherichia coli (strain K12)) (P10408 whole entry): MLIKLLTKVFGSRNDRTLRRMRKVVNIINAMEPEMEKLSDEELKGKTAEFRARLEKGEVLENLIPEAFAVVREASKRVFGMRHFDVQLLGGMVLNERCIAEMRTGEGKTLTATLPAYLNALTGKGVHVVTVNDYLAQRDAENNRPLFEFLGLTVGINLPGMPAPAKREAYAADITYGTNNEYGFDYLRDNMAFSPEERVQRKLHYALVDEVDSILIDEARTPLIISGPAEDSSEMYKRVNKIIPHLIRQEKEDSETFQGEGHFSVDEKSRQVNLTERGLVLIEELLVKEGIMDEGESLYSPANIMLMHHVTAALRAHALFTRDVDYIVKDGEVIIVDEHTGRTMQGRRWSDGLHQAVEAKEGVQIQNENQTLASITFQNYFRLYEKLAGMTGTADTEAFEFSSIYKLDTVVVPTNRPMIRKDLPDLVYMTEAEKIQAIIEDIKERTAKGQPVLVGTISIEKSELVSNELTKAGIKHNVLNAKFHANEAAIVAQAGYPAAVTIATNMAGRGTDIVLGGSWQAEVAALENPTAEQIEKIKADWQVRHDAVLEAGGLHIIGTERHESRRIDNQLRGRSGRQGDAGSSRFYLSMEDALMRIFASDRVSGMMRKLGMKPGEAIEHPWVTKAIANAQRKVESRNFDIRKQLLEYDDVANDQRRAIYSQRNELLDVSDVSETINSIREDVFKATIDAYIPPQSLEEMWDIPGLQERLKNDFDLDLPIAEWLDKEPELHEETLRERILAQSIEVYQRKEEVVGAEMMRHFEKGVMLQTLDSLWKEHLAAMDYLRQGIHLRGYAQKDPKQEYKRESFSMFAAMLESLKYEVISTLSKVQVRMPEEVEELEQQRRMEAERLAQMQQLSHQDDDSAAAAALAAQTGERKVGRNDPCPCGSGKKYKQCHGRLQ

Row | SMILES | Percent Effect [1] | Percent Effect [2] | Percent Effect [3] | Percent Effect [4] | Percent Effect (Trypanosoma cruzi) | Percent Effect [5] | Percent Effect [6] | Percent Effect (Homo sapiens) | Percent Effect [7] | Percent Effect [8] | Percent Effect [9]
1 | CC(C)NC(=O)N1CCN(S(=O)(=O)C2CC2)CC2(CC(=O)N(C)C2)C1 (stereo not given) | -4.24% | 10.4% | 5.32% | -0.477% | 5.23% | -5.81% | -2.79% | 12.6% | 1.06% | 6.41% | -4.42%
2 | Cc1noc(C)c1-c1cncc(C2CCCN2Cc2cncnc2)n1 (stereo not given) | -2.17% | 2.67% | 6.8% | -2.83% | -3.54% | 1.63% | 5.55% | 18.2% | 4.25% | 8.97% | -6.34%
3 | c1cc2c(cc1C1CCCN1Cc1nnnn1C1CC1)OCCO2 (stereo not given) | -3.24% | 6.94% | -13.5% | 29.5% | 6.32% | -5.74% | 4.39% | -5.04% | 5.26% | 15.4% | -4.08%
4 | CN(C(=O)Cn1nc(-c2ccc(F)cc2)oc1=O)C1CCS(=O)(=O)C1 (stereo not given) | 0.314% | 20.8% | -6.94% | 6.92% | 0.291% | 0% | 19.3% | 13.6% | 2.1% | 10.3% | -6.7%
5 | CCCNC(=O)CNC(=O)CCc1ccccc1Br | 0.865% | 6.94% | -6.34% | -5.04% | 1.85% | 13.7% | 18.1% | -8.19% | 2.1% | 7.69% | -2.27%
6 | Clc1ccccc1C1(c2ccnc(CC3CC3)n2)CCNCC1 | -2.96% | -7.79% | -1.73% | 13.8% | 6.59% | -80% | 13.1% | -7.99% | 8.6% | 16.1% | -0.745%
7 | CC(=O)Nc1ccc(CNC2CC(=O)N(Cc3cccc(F)c3)C2)cc1 (stereo not given) | -2.91% | 0% | -1.25% | 1.06% | -2.7% | -3.33% | 1.55% | -18.6% | 2.65% | 7.32% | -0.408%
8 | Cc1nc(C2CCCN(C(=O)c3cnn(C(C)(C)C)c3)C2)no1 (stereo not given) | -11.7% | 16.5% | -6.15% | -0.567% | 4.82% | -1.07% | 2.74% | -0.962% | 4.17% | 12.7% | -34.2%
9 | Cc1ccc(=O)n(CC2(O)CCN(Cc3cc(C)c(O)c(C)c3)CC2)n1 | -6.97% | 23% | -6.19% | 7.09% | 6.52% | -2.55% | 13.3% | -3.64% | 2.15% | 14.3% | 45.6%
10 | O=C(CN1CCC(C(=O)c2cc(F)ccc2F)CC1)NC1CCCC1 | -10.1% | -5.26% | 13.8% | -3.6% | -1.46% | 5.92% | 8.53% | 26.2% | 1.06% | 0% | -3.84%
11 | CC(C)N(C)S(=O)(=O)N(C)Cc1ccc2c(c1)OCO2 | -6.28% | 15.6% | -11.7% | 5.6% | 10.5% | 2.49% | 12.7% | 13.3% | 5.83% | 21.9% | -8.74%
12 | COc1ccc2c(c1)CC(NC(=O)NCc1cccs1)CO2 (stereo not given) | 2.24% | 7.79% | 5.45% | -2.89% | -5.62% | -112% | 5.4% | 5.91% | 2.12% | 8.97% | -2.81%
13 | Cc1ccc(C(=O)N2CC[C@@H]3[C@H]2CCC(=O)N3c2ccccc2)o1 | -2.77% | 2.67% | 14% | -0.294% | 0.591% | 0.233% | -2.03% | 12.1% | 7.45% | 11.5% | 1.89%
14 | Cc1ccc(S(=O)(=O)NC2CC2)cc1C | 1.16% | -1.39% | -6.59% | 11.8% | 0.875% | 20.3% | 0% | 28.3% | -1.05% | 0% | 0.926%
15 | CCOc1ccnc(N2CCN(C(=O)c3cccc(C#N)c3)CC2)n1 | -7.73% | 13.2% | -3.41% | 8.57% | -1.77% | -2.88% | 3.47% | 8.64% | 2.46% | 11.1% | 2.13%
16 | CCOc1ccccc1-c1noc(CN2CC(n3cccn3)C2)n1 | -1.57% | 2.6% | 2.37% | -3.32% | 8.13% | -3.16% | 2.99% | 4.34% | 0.952% | 7.06% | -6.41%
17 | O=C(c1cccs1)N1CCC(n2nc(-c3ccco3)ccc2=O)CC1 | -6.35% | 12.2% | 7.9% | 14% | -1.19% | -5.8% | 12.9% | 0.605% | 9.68% | 16.9% | -26.4%
18 | CN(C)CCN(C)C(=O)c1cnc2c(c1)nc(-c1ccccc1Cl)n2C | -6.72% | 5.41% | -0.741% | -1.85% | -0.88% | 2.23% | -1.29% | 8.57% | 9.68% | 13.6% | -3.61%
19 | COCCN1CC[C@@H](O)[C@@H]1Cc1ccccc1 | 1.28% | 6.67% | 2.24% | 0.614% | -10.4% | -8.63% | 10.7% | -7.47% | 2.12% | 0% | -7.73%
20 | Cc1ccc(CNCc2nnc3n2CCCC3C(F)(F)F)o1 (stereo not given) | -2.71% | 5.33% | 2.9% | -7.37% | -6.13% | -3.12% | 8.54% | 11.4% | 0.546% | 3.7% | -5.76%
